Screening results from PubChem BioAssay.
The sample as a whole holds a higher share of hits than the screen did.
Pf Dd2 inh: inhibitors of Plasmodium falciparum Dd2 growth. P. falciparum Dd2 growth, SYBR Green, 72 h. Potency, µM (titrated, usually from 28.9 µM), without a hit: at the highest dose activity, negative = inhibition, most hits filed as inhibitors. actives 4.3% (n = 120,000); active = well fitted inhibition curve with a large enough effect;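 also: plate controls were DMSO vehicle for no effect and reference drug for full effect; nearly all actives have a fitted effect of over 65% in size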
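Readout: SYBR Green fluorescence, 485 nm excitation, 535 nm emission, after ~16 h lysis at 37C. Before that, Dd2-infected red cells (2.5% hematocrit) grew 72 h with compound, 29 uM top final concentration.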
An asterisk follows results filed as active; i = inactive; [ ] = remark or other dose. Potency is read from the fitted curve at half-maximal effect.

SMILES | Pf Dd2 inh
CCCCc1cc(C[C@@H]2C[C@H](NC(=O)NCC)C2(C)C)no1 | i
CC1=C[C@@H](CN2CCC(O)CC2)[C@H](C(C)C)C[C@H]1Cc1nnc(C)o1 | -26.6%[44.1 µM]
COc1ccc(-c2ccccc2NC(=O)C2CCCN(Cc3cnc(SC)nc3)C2)cc1 (stereo not given) | -25.4%
CCOc1ccccc1NC(=O)N1CCC(c2noc(COC)n2)C1 (stereo not given) | -7.1%
CN1C(=O)c2ccccc2Sc2ccc(NC(=O)c3ccccc3F)cc21 | -4.1%
OC(COc1ccccc1CNCCc1ccccc1)CN1CCSCC1 (stereo not given) | 1.58µM*
CCOc1ccccc1CN1CCN(C(=O)c2ccccn2)CC1CCO (stereo not given) | -0.6%
COc1ccc(CNC(=O)c2cc3c(n2C)CCN(Cc2ccc(F)cc2)C3)cc1 | -25.8%
COc1ccc(C(=O)N2CCn3c(nn(-c4ccc(OC)cc4)c3=O)C2)cc1 | 2.9%
CCOC(=O)C1(Cc2cccc(Cl)c2)CCCN(Cc2cnn(C)c2)C1 (stereo not given) | i
COc1ccc(NC(=O)c2ccc3c(c2)N(Cc2cccc(Cl)c2)C(=O)c2ccccc2S3=O)cc1Cl (stereo not given) | 3.16µM*
Cc1cccc(N(CC(=O)NCCSCc2ccccc2)S(=O)(=O)c2ccccc2)c1C | -12.5%
CS(=O)(=O)N1CCC(C2CCN(Cc3ccncc3)C2)CC1 (stereo not given) | -2.0%
Cc1ncsc1C(=O)N1CCOC(CCCC(C)C)C1 (stereo not given) | -4.1%
CCCN(CC1CCOC1)C(=O)Nc1ccccc1F (stereo not given) | 33.4%[5.79 µM]
COCCN1C(=O)[C@@H]2C[C@@H](CN2C(=O)c2ccc3c(c2)OCO3)Oc2ccccc21 | -11.7%[44.1 µM]
Cc1ccc(CN2CCC(CNC(=O)Nc3ccccc3F)CC2)cc1 | i
CCN(CC)S(=O)(=O)N(C)CC1CCCN(CCc2ccccc2OC)C1 (stereo not given) | 2.82µM*
COc1ccc2[nH]c3c(c2c1)CCN(C)C31CCNCC1 | -24.9%
O=C(Cn1cc(SCc2ccc(C(F)(F)F)cc2)c2ccccc21)N1CCCCCC1 | -5.5%
Cc1ccc(C)c(N2CCN(C(=O)c3ccc4c(=O)n(CCc5ccccc5)c(=O)[nH]c4c3)CC2)c1 | -24.4%
CCCN(C(=O)c1cn(C)c(=O)c2cc(OC)c(OC)cc12)c1ccc(CC)cc1 | -13.6%
Cc1ccc(CN2CCC3(Cc4ccccc4NC3=O)C2)cc1 (stereo not given) | 8.91µM*
CN(C)c1ccc(-c2nc3cnccn3c2Nc2cccc(C(F)(F)F)c2)cc1 | 8.91µM*
COc1ccc(CNCCC(c2ccc3c(c2)OCO3)c2ccccc2OC)cc1 (stereo not given) | 5.01µM*
SMILES | Pf Dd2 inh
COc1ccc(-c2nc(C3CC3)nc3c2CN(S(=O)(=O)c2cccc(OC)c2)CC3)cc1 | -27.7%
COCc1cc(=O)n(CC(=O)Nc2ccccc2OC)c(N2CCOCC2)n1 | -9.3%
Cc1ccc2c(c1)-c1onc(C(=O)N3CCN(c4cc(C)ccc4C)CC3)c1CO2 | 9.8%
CCc1ccc(C(=O)N2CCC3(CC2)N(CCOC)C(=O)CS3(=O)=O)cc1 | -1.2%
CC(C)(C)OC(=O)N1CCC(c2c(C(=O)N3CCN(c4ccccc4F)CC3)cnn2-c2ccccc2Cl)CC1 | 12.6µM*
CN1CC(=O)N(c2ccc(Cl)cc2)Cc2c(NCc3cccs3)ncnc21 | i
c1coc(-c2nc3ccncc3[nH]2)c1 | -24.1%[44.1 µM]
COCCCNc1nc2c(-c3ccccc3)nnn2c2ccccc12 | 7.94µM*
COc1ccc(N2CCN(CCCNC(=O)Cn3c(-c4cccs4)cc4ccccc43)CC2)cc1 | 11.2µM*
O=C1NC2(CCN(Cc3ccc(OC(F)(F)F)cc3)C2)COc2ccccc21 (stereo not given) | 8.9%
COC(=O)[C@@H]1Cc2c([nH]c3ccccc23)[C@H]2C[C@@H](NC(C)C)C[C@@H](c3ccc(C)cc3)N21 | i
Nc1ncc(S(=O)(=O)NCc2ccc(F)cc2)cn1 | 20.8%
Cc1ccc(C)c(C(=O)N2[C@@H]3CC[C@H]2CC(NC(=O)c2cnc(C)cn2)C3)c1 (stereo not given in full) | -13.4%
CN1Cc2cccn2CC1CNC(=O)Cc1cccc(F)c1 (stereo not given) | -25.0%
COc1ccccc1N1CCN(C(=O)[C@H]2CN3CCC2C[C@@H]3Cn2cc(C(C)(C)C)nn2)CC1 (stereo not given in full) | i
C=CCN1CCN(c2nc(C)nc3c2CCN(C(=O)N(C)C)CC3)CC1 | -16.4%
Cn1cccc1CN1CCCC2(CC(c3cccc(C(F)(F)F)c3)=NO2)C1 (stereo not given) | i
Cc1ccccc1NC(=O)Cn1c(=O)n(Cc2ccccc2)c(=O)c2c(C)c(C)sc21 | 18.4%
Cc1ccc(CNC(=O)c2cc(S(=O)(=O)N3CCCCC3)cn2C)cc1 | -20.8%
COc1ccc(S(=O)(=O)N(CCc2ccccc2)CC(=O)Nc2cc(C)ccc2C)cc1 | i
CN1CCC2(Cc3ccccc3CN(C(=O)c3ccc(Cl)cc3)C2)C1 (stereo not given) | -29.5%
COc1ccc(S(=O)(=O)N2CCC(C(=O)Nc3ccc(Oc4ccccc4)cc3)CC2)cc1 | -5.3%
COc1ccc(C(CC(=O)N2CCCC2)c2cn(Cc3ccccc3)c3ccccc23)cc1OC (stereo not given) | i
CCN1CCN(c2cc(C)c3cc(NC(=O)/C=C/c4cccc(OC)c4OC)ccc3n2)CC1 | 1.12µM*
Cc1cc(C)cc(NC(=O)c2cc(S(=O)(=O)N3CCCCC3)c[nH]2)c1 | 27.9%
SMILES | Pf Dd2 inh
COc1cccc(-c2ccc3c(N)c(C(=O)Nc4ccccc4C)sc3n2)c1 | -8.7%
CC(C)Cc1nc(NC(=O)CC[C@H]2NC(=O)c3ccccc3NC2=O)n[nH]1 | -7.5%
O=C(Nc1nc2n(n1)C(c1ccccc1)C=C(c1ccccc1)N2)c1ccc(Cl)c([N+](=O)[O-])c1 (stereo not given) | 8.91µM*
NC(=O)c1ccc(Nc2cnc3ccc(-c4ccccc4)nn23)cc1 | -10.8%[44.1 µM]
COc1ccc2nc(N3CCN(C(=O)c4ccco4)CC3)sc2c1 | i
COCCNC(=O)c1ccc2c(c1)N(Cc1cccc(Cl)c1)C(=O)c1ccccc1S2=O (stereo not given) | 21.8%
COC(=O)[C@H](Cc1ccc(OC)cc1)NC(=O)[C@H]1CN(C(=O)c2ccc(N(C)C)cc2)CCN1C(=O)c1cccs1 | 0.141µM*
CC(c1cccs1)N(C)S(C)(=O)=O (stereo not given) | -7.9%[44.1 µM]
COCCCNC(=O)Cn1c(=O)n(-c2ccccc2)c(=O)c2c1c1cc(OC)ccc1n2C | 4.1%
CCOc1cc(C2c3c(oc4cc(C)cc(C)c4c3=O)C(=O)N2CCO)ccc1O (stereo not given) | 18.6%
Cn1ncc2c(C(=O)NCc3cccnc3)cc(-c3ccc(Cl)cc3Cl)nc21 | i
COC(=O)c1ccccc1NC(=O)N1CCCC(Nc2ccc(OC)cc2)C1 (stereo not given) | -15.2%
Cc1ccccc1S(=O)(=O)N1CCN(C2CCN(CCc3ccccc3)C2=O)CC1 (stereo not given) | i
Cc1cc(C)n(CCC(=O)NCC2CCN(c3cc(-c4ccccc4)[nH]n3)CC2)n1 | 11.2µM*
O=C(NCc1ccco1)N1CC(c2noc(C3CCCN3CC3CC3)n2)C1 (stereo not given) | i
CN(Cc1ccccc1)C(=O)C1CCN(c2cc(C3CC(O)C3)ncn2)CC1 (stereo not given) | -22.0%
